Source: PubChem (several laboratories)
In the library only some 1.3% were active in any assay of this set; here they are far more common.
PKA-R2B act = activators of human PKA-R2B complex; activation, % at 11.4 µM; P22694+P31323; PKA-R2B holoenzyme dissociation, Cy5-IP20 fluorescence polarization; R2B truncated from residue 108, S112A mutant; 0% DMSO only, 100% 113 µM cGMP; 340,000 compounds, 0.079% hits; AID 504700;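 active means activation above a cutoff set at the mean over all compounds plus 3 SD, cut at about 18% in these data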;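 further: higher means more holoenzyme dissociation and a rise in polarization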
Neddyl block = inhibitors of human cullin neddylation | inhibition, % at 25 µM | AID 651699 | P61081+Q13564 | 360,000 compounds, 0.58% hits | TR-FRET cullin neddylation, biochemical; in the data active means inhibition above about 36%
Rpn11 block = Rpn11 (human) deubiquitinase inhibition. O00487. human 26S proteasome, Ub4-pepOG fluorescence polarization; 20S core pre-blocked with epoxomicin. calls only at 20 µM. 360,000 compounds, 0.59% hits;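 active means inhibition at 20 µM, scaled to each plate's controls, above about 33%, limit read from the data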
Target sequence (O00487 whole entry, looked up): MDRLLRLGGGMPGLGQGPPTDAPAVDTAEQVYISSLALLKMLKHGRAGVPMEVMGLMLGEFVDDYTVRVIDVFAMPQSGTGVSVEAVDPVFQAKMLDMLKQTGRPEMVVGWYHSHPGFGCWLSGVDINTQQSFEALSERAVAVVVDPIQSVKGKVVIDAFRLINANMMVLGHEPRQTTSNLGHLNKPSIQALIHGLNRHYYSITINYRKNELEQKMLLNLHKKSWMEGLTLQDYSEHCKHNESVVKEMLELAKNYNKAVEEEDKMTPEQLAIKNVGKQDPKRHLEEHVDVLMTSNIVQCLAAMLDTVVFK
PKA-R1A activ = PKA-R1A complex activation; PKA-R1A dissociation, Cy5-IP20 fluorescence polarization; scaled: DMSO 0%, 113 µM cGMP 100%; P00514+P68181; AID 504707; 340,000 compounds, 0.083% hits; activation, % at 11.4 µM;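 active means percent activation above the mean of all tested compounds plus 3 SD, cut at about 19% in these data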;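 further: higher means more PKAc released from R1A so a rise in polarization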
Neddyl inh conf = confirmation of human cullin neddylation inhibitors; TR-FRET cullin neddylation biochemical assay; shares compounds with Neddyl block; 1,800 compounds, 13% hits; calls only at 25 µM; AID 652217; in the data active means inhibition above about 40%;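 further: neddylation substrate is the cullin 1 ring ligase complex with SKP2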
An asterisk follows results filed as active; i = inactive; nt = no result given; + = active, no number.

SMILES | PKA-R2B act | Neddyl block | Rpn11 block | PKA-R1A activ | Neddyl inh conf
O=c1[nH]c2cc3c(cc2cc1CN(Cc1cccs1)Cc1nnnn1Cc1ccco1)OCCO3 | -20 | 45* | i | -14 | i
O=C1C[C@H](NC(=O)OCc2ccccc2)CO1 | -1 | 8 | i | -2 | nt
O=C(NN1C(=O)c2ccccc2NC1c1ccco1)c1ccccc1 (stereo not drawn) | -9 | 30 | i | -4 | nt
CCN(CC)CCOC(=O)c1ccc(NC(=O)CCCN2C(=O)S/C(=C/c3ccc(OC)cc3)C2=S)cc1 | -10 | -16 | + | -6 | nt
Cc1c(Cc2ccccc2)c(=O)oc2c(C)c(OCc3nn[nH]n3)ccc12 | -12 | 41* | i | -11 | i
CCOC(=O)c1nc(C)sc1-c1ccnn1S(=O)(=O)c1cccc(Cl)c1 | -2 | 76* | i | 3 | i
CCCCC(=O)Nc1ccc(N2CCN(C(=O)c3ccco3)CC2)cc1 | -7 | -1 | i | 12 | nt
S=C1Cc2ccccc2N1 | 5 | -19 | i | -3 | nt
O=C(CN1c2cccc3cccc(c23)S1(=O)=O)NCc1ccc(F)cc1 | -1 | 46* | i | 1 | +
CCN(CC)C(=O)c1ccc2nc(-c3ccccc3)c(-c3ccccc3)nc2c1 | -11 | 44* | i | -10 | i
CC1(C)C2CCC1(CS(=O)(=O)NC1CCCC1)C(=O)C2 (stereo not drawn) | 8 | 43* | i | 3 | i
C/C=C\C=C/C(=O)Nc1cccc(C2=NOC3(C2)C[C@@H](C(N)=O)N(C(=O)/C=C/CC)C3)c1 (stereo partly drawn) | 4 | -2 | i | 7 | nt
CCCCNC(=O)c1cc2nc(-c3ccc(OC)cc3)cc(C(F)(F)F)n2n1 | 3 | 32 | i | -6 | nt
CN(Cc1nc2ccccc2c(=O)[nH]1)C(=O)c1ccc(S(=O)(=O)N(C)C)cc1 | 6 | -4 | i | 3 | nt
CCOC(=O)C1CCCN(Cc2nc(CC3CC3)no2)C1 (stereo not drawn) | -8 | -6 | i | -3 | nt
COC(=O)c1[nH]c2ccc(C)cc2c1NC(=O)CCN1CCN(Cc2ccc3c(c2)OCO3)CC1 | 3 | 42* | i | -8 | i
O=C(Nc1cccc2nsnc12)c1ccc2c(c1)OCO2 | -10 | 45* | i | -15 | +
O=C(NNC(=O)C1C2CCCCC21)c1coc(=O)c(Br)c1 (stereo not drawn) | 9 | 39* | i | 2 | i
C#CCOCCOCCOCCNc1nc(N2CCN(C(=O)CCCCCCCCCCNC(=O)[C@H]([C@@H](C)CC)n3cc(CCCCCN)nn3)CC2)nc(N2CCN(C(=O)CCCCCCCCCCNC(=O)[C@@H]([C@H](C)O)n3cc(C)nn3)CC2)n1 | -15 | -10 | + | 5 | nt
CC(C)CCNc1nc(N)c([N+](=O)[O-])c(N2CCCCCC2)n1 | -8 | 2 | i | -5 | nt
COc1cc2ccccc2cc1C(=O)OCC(=O)N(CC(C)C)c1c(N)n(Cc2ccccc2)c(=O)[nH]c1=O | 8 | 47* | i | 2 | i
COc1ccc2cc(C(c3nnnn3C(C)(C)C)N3CCSCC3)c(=O)[nH]c2c1 (stereo not drawn) | 3 | -10 | i | 2 | nt
C#CCCC(=O)c1ccccc1/C=[N+](\[O-])c1ccccc1 | -4 | -2 | + | -11 | nt
CCCc1nc2ccc(C)cn2c1Cc1ccc(C)cc1 | nt | 30 | i | nt | nt
N#Cc1ccc2[nH]c(CO)c(-c3ccccc3)c2c1 | -15 | 31* | i | -11 | i
SMILES | PKA-R2B act | Neddyl block | Rpn11 block | PKA-R1A activ | Neddyl inh conf
O=C1CCCN1CCCNc1nc(NCc2cccs2)nc2ccsc12 | nt | 10 | i | nt | nt
COc1cc(/C=C(\C#N)c2nc3ccccc3o2)ccc1O | -10 | -362 | nt | 0 | nt
Nc1ccc(-c2cc3ccccc3c(=O)o2)cc1 | 10 | 46* | i | 0 | i
CC(=O)NNC(=O)c1cc2sccc2s1 | -12 | -5 | i | 7 | nt
COc1ccc(C2C3=C(CC(C)(C)CC3=O)Nc3c2c(=O)[nH]c2nc(C)nn32)cc1 (stereo not drawn) | -16 | 47* | i | 9 | +
CCN(CC)CCNC(=O)c1ccc(NC(=O)c2cc(-c3ccco3)nc3ccccc23)cc1 | -4 | 53* | i | -14 | i
CN1CCCN(c2cc(-c3ccc4ccccc4c3)nc3ccnn23)CC1 | nt | 46* | i | nt | nt
Cc1cc(C)cc(N(C(=O)c2snc(C(N)=O)c2N)C(C(=O)NCC2CCCO2)c2cccs2)c1 (stereo not drawn) | nt | 43* | i | nt | i
Cc1nn2c(C)nc3sc4c(c3c2nc1=O)CC(C)(C)OC4 | 5 | 43* | i | 3 | i
COC(=O)Cn1c(CCC(=O)O)ccc1-c1ccccc1 | 3 | 43* | i | 10 | i
C#CC(=O)CC1(CN(Cc2ccccc2)C(=O)OC(C)(C)C)CCCCC1 | 8 | -41 | + | -5 | nt
N#CNC(=Nc1cccc(F)c1)SCc1cccc(F)c1 | -8 | 0 | i | -8 | nt
COc1cccc(/C=C/C(=O)c2c(O)cc(C)oc2=O)c1O | -9 | 4 | i | -10 | nt
COc1cc2sc(-c3ccc(S(C)(=O)=O)cc3)c(C#CCO)c2cc1OC | -1 | 50* | i | 12 | +
Cc1c(Br)c([N+](=O)[O-])nn1CC(=O)NCCc1c[nH]c2ccccc12 | -4 | -27 | i | -10 | nt
CCOC(=O)CC(=O)CSc1ccc2nnc(-c3ccc(F)cc3)n2n1 | -9 | 40* | i | -3 | nt
O=C(COC(=O)/C=C/c1ccc(OC(F)F)cc1)NC1CCCCCC1 | -1 | 14 | i | 0 | nt
Cn1c(-c2sc3cc(C(F)(F)F)cnc3c2-c2ccccn2)n[nH]c1=S | nt | -6 | i | nt | nt
Cc1cc(C)n2nc(SCC(=O)N3CCCC(C)C3)nc2n1 (stereo not drawn) | -6 | 7 | i | -15 | nt
CC(C)(C)CNC(=O)c1cccc2c1C(=O)c1ccc(-c3cc4ccccc4o3)cc1S2(=O)=O | -1 | 21 | i | 1 | nt
Cc1nc(-c2cccc3ccccc23)ccc1C(=O)O | -16 | 43* | i | -16 | i
CCOC(=O)c1[nH]c2ccc(Cl)cc2c1NC(=O)/C=C/c1ccc2c(c1)OCO2 | -5 | 42* | i | 3 | i
COc1ccc(OC)c(/C=C/C(=O)OCC(=O)NCc2cccs2)c1 | -4 | 52* | i | 7 | nt
Brc1cccc(C=Nc2cccc3ncccc23)c1 | 1 | 33 | i | 4 | nt
COc1cc(/C=N/Nc2nc3ccccc3[nH]2)cc(OC)c1O | -13 | 23 | i | -1 | nt
CCN1CCc2nc3sc(C(=O)Nc4cccnc4Cl)c(N)c3cc2C1 | 5 | 40* | i | 0 | i
O=C(Cn1cnc2ccccc21)N/N=C/C(Br)=C/c1ccccc1 | 6 | 4 | i | -19 | nt
